Pf apPOL block: Pf-apPOL DNA polymerase inhibition; Recombinant Pf-apPOL, molecular beacon fluorescence, 1.5 h; inhibition, % at 10 µM; 210,000 tested, 0.25% active; AID 1794808
mHTT-CaM PPI inh: inhibitors of human mutant huntingtin-calmodulin interaction. P42858. AlphaScreen His-mHTT/GST-CaM binding, luminescence. inhibition, % at 15 µM. 190,000 tested, 3.6% active. AID 1671202;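 also: 0% = both proteins with DMSO and 100% = one protein alone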
Starred values were filed as active, the others as inactive. A selection: hits, their analogues and other compounds. The true share with any hit is near 3.6%. Rule as the data show it: active = inhibition above about 50%; inactive = the rest.

Results for O=C1C(=CC=Cc2ccco2)SC(=S)N1C1CCCCC1 ?
Pf apPOL block: 18.4; mHTT-CaM PPI inh: 77.8*

How did Cc1nnc(C)c2c(C)n(C(C)c3ccccc3)c(C)c12 (centres undefined) do in these assays?
Pf apPOL block: 6.7; mHTT-CaM PPI inh: 74.5*

How did CCn1c(N2CCC(C(=O)Nc3ccc(F)cc3)CC2)cc(=O)n(C)c1=O do in these assays?
Pf apPOL block: -5.8; mHTT-CaM PPI inh: 27.5

What do the screens show for `COc1ccc(OC)c(C2NC(C(=O)O)CS2)c1` (centres undefined)?
Pf apPOL block: -6.9; mHTT-CaM PPI inh: 46.0

How did O=C(NC(Nc1cccc(C(F)(F)F)c1)C(=O)c1ccccc1)c1cccs1 (centres undefined) do in these assays?
Pf apPOL block: -6.4; mHTT-CaM PPI inh: 83.0*

Results for CC(=O)C1=C(C)NC(SCC(=O)c2ccccc2)=C(C#N)C1c1ccc(Cl)cc1 (centres undefined) ?
Pf apPOL block: 5.1; mHTT-CaM PPI inh: -22.3

What do the screens show for `O=C1C(=Cc2ccccn2)SC(=S)N1Cc1ccncc1`?
Pf apPOL block: -8.8

How did Oc1c(C=NCc2ccc(F)cc2)[nH]c2ccc(Br)c(Cl)c12 do in these assays?
Pf apPOL block: 5.1; mHTT-CaM PPI inh: 55.0*

What do the screens show for `COc1ccccc1C1C2=C(CC(C)(C)CC2=O)Nc2nc(-c3cccc(Cl)c3)nn21` (centres undefined)?
Pf apPOL block: -3.3; mHTT-CaM PPI inh: 70.4*

What do the screens show for `CCN1CCN(c2ncc3c(n2)CCN(Cc2ccc(Br)cc2)C3)CC1`?
Pf apPOL block: 1.5; mHTT-CaM PPI inh: 76.3*

What do the screens show for `CC1(c2ccccc2)CC(C)(C)N(C(=O)CN2C(=O)C3CCCCC3C2=O)c2ccccc21` (centres undefined)?
Pf apPOL block: 0.1; mHTT-CaM PPI inh: 7.0

Results for S=C(c1ccc2c(c1)OCCO2)N1CCOCC1 ?
mHTT-CaM PPI inh: 0.0

How did O=C(c1ccc(Br)cc1)c1ccc(N2CCOCC2)c([N+](=O)[O-])c1 do in these assays?
Pf apPOL block: 0.5; mHTT-CaM PPI inh: 12.5

Results for Cc1cc(O)c(C(C[N+](=O)[O-])c2ccc(Cl)cc2Cl)c(=O)o1 (centres undefined) ?
Pf apPOL block: 1.6; mHTT-CaM PPI inh: 3.0

What do the screens show for `CCc1ccccc1NC(=O)c1csc(-c2ccc(C)n2C)n1`?
Pf apPOL block: -3.4; mHTT-CaM PPI inh: 35.3

Results for Cn1nc(-c2nc(C3CC3)no2)c2c1CCN(C(=O)Nc1ccc(Cl)cc1)C2 ?
Pf apPOL block: -7.9; mHTT-CaM PPI inh: 62.7*

Results for Cc1nc(C(=O)NCc2ccc(F)cc2Cl)c(C)o1 ?
Pf apPOL block: 1.9; mHTT-CaM PPI inh: -11.7

What do the screens show for `COc1ccccc1NCC(O)Cn1ccc2ccccc21` (centres undefined)?
Pf apPOL block: -2.9; mHTT-CaM PPI inh: 46.4

Results for Cc1ccc(-n2cnc(C(=O)Nc3ccc(F)cc3)n2)cc1 ?
Pf apPOL block: -7.2; mHTT-CaM PPI inh: -3.7

What do the screens show for `COc1cccc(/C=C2\C(=O)NN(c3ccc(C)c(Cl)c3)C2=O)c1OCC#N`?
Pf apPOL block: -4.0; mHTT-CaM PPI inh: 28.0

How did O=C1NC(=O)C(=Cc2cccn2-c2ccccc2)C(=O)N1 do in these assays?
Pf apPOL block: 0.5; mHTT-CaM PPI inh: 7.0

Results for CC1(C)C2CCC1(C)C(OCC(O)CN1CCN(Cc3ccc(Cl)cc3)CC1)C2 (centres undefined) ?
Pf apPOL block: -3.8; mHTT-CaM PPI inh: 100.2*

How did O=C(Nc1cc(Cl)c(Cl)cc1Cl)c1cccc(Cl)c1Cl do in these assays?
Pf apPOL block: -11.4; mHTT-CaM PPI inh: -12.0

How did Cc1ccc(NS(=O)(=O)c2cn(C)c3ncccc23)cc1 do in these assays?
Pf apPOL block: 79.6*; mHTT-CaM PPI inh: 67.2*

Results for Cc1ccnc(Nc2nc(-c3c(C)nc4ccccn34)cs2)c1 ?
Pf apPOL block: -7.4; mHTT-CaM PPI inh: 62.0*

Results for Fc1ccc2c(c1)C1OCCC1C(c1ccccc1)N2 (centres undefined) ?
mHTT-CaM PPI inh: 0.6

What do the screens show for `Cc1ccc(CN=Cc2[nH]c3ccc(Br)c(Cl)c3c2O)cc1`?
Pf apPOL block: -0.9; mHTT-CaM PPI inh: 21.0

How did O=C(C1CCN(Cc2cccc(OCc3ccccc3)c2)CC1)N1CCOCC1 do in these assays?
Pf apPOL block: -4.1; mHTT-CaM PPI inh: 0.7

What do the screens show for `COc1ccccc1/C=C1\C(=O)NN(c2ccccc2)C1=O`?
Pf apPOL block: -4.3; mHTT-CaM PPI inh: -1.0

Results for COc1ccc(N2CCN(C(=O)c3cn4c(n3)COCC4)CC2)cc1 ?
Pf apPOL block: -1.4; mHTT-CaM PPI inh: 0.0

Results for COc1ccc(Br)cc1C(=O)Nc1ccc2oc(-c3ccncc3)nc2c1 ?
Pf apPOL block: -1.6; mHTT-CaM PPI inh: 33.0

How did O=[N+]([O-])c1cc(F)c(N2CCCC2)cc1N1CCCCCC1 do in these assays?
Pf apPOL block: -3.9; mHTT-CaM PPI inh: 79.0*

Bioassay records as filed in PubChem.
